Compounds without any hit were thinned out: in the full panel of roughly 83,000, 20% have a hit.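 Single-dose data. Exposure time 48 hours. Values below 10 considered active.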 A number with no mark means an inactive call. Activity calls are given as the source filed them.
Experiments:
Experiment in all cases: NCI-60 one-dose screen, 48 h (100 = growth as untreated, 0 = no growth, -100 = all killed)
Details in all cases: 10 µM unless noted
[1] = test system: NCI-H23 lung
[2] = test system: NCI-H226 lung
[3] = test system: NCI-H322M lung
[4] = test system: HOP-62 NSCLC
[5] = test system: NCI-H460 lung
[6] = test system: HOP-92 NSCLC
[7] = test system: NCI-H522 lung
[8] = test system: A549/ATCC NSCLC
[9] = test system: 786-0 renal
[10] = test system: COLO 205 colon
[11] = test system: DU-145 prostate
[12] = test system: K-562 leukemia
[13] = test system: MALME-3M melanoma
[14] = test system: MDA-MB-231 breast
[15] = test system: RXF 393 renal
[16] = test system: SF-268 CNS
[17] = test system: SF-295 CNS
[18] = test system: SF-539 CNS
[19] = test system: UACC-257 melanoma
[20] = test system: M14 melanoma

Row | Compound | growth [1] | growth [2] | growth [3] | growth [4] | growth [5] | growth [6] | growth [7] | growth [8] | growth [9] | growth [10] [%] | growth [11] | growth [12] | growth [13] | growth [14] | growth [15] | growth [16] | growth [17] | growth [18] | growth [19] [%] | growth [20]
1 | O=C1N(Cc2ccccc2Cl)c2ccccc2C12NN=C(c1cccc(Cl)c1)S2 (stereo not given) | -18.7% (active) | -58.4% (active) | -12.7% (active) | -22.6% (active) | -50.7% (active) | -68.3% (active) | 16.7% | -63.7% (active) | -67.7% (active) | 66.8 | -46.2% (active) | 10.1% | -23.6% (active) | -4.77% (active) | -73% (active) | 26.2% | -44.9% (active) | 6.32% (active) | 18.9 | 4.67% (active)
2 | CCOC(=O)c1c2c(n3ccc(C)cc13)C(=O)c1ccccc1C2=O | 85.5% | 98.1% | 77% | 106% | 58.7% | 87.8% | 70.5% | 62.5% | 97.3% | 108 | 102% | 75.7% | 103% | 90.2% | 95.6% | 96.3% | 98.5% | 102% | 78.2 | 84.6%
3 | CCN(CC)CCCN1C(=O)c2c(c(C)c3c(oc4cc(O)ccc43)c2C)C1=O | 104% | 35.4% | 92.5% | 94.5% | -24.6% (active) | 93.7% | 82.6% | -74% (active) | -80.6% (active) | 57.4 | -61.7% (active) | -14.4% (active) | -80.4% (active) | -80.3% (active) | 75.7% | -41.4% (active) | 110% | 96.4% | 94.5 | -88.8% (active)
4 | COP(=O)(OC)C(C)(C)CC(=O)CC(C#N)(C#N)C(C#N)C#N | 98.7% | 92.9% | 99.3% | 98.1% | 112% | 55.9% | 101% | 104% | 105% | 107 | 113% | 91.1% | 96.8% | 100% | 97.8% | 98% | 101% | 102% | 103 | 96.2%
5 | O=C(CCC(=O)N/N=C/c1ccccc1O)N/N=C/c1ccccc1O | 61.2% | 61.8% | 29.3% | 36.2% | 44.4% | 57.1% | 51.8% | 62.6% | 69.7% | 35.4 | 48.4% | 40.4% | 62.5% | 49% | 58.9% | 33.2% | 89.6% | 30% | 76 | 36.4%
6 | COc1ccc(C(=S)N2CCN(c3ccccc3Cl)CC2)cc1OC | 117% | 98.1% | 86.6% | 90.9% | 115% | 86% | 85.8% | 115% | 97.5% | 99.5 | 111% | 106% | 90.8% | 102% | 111% | 99.4% | 91.7% | 99.4% | 104 | 92.8%
7 | O=C1/C(=C/c2ccc(Cl)cc2)COc2ccc(O)cc21 | 90.9% | 98.8% | 94.8% | 102% | 102% | 95.9% | 13.9% | 89% | 64.2% | 78.2 | 89.7% | 2.41% (active) | 94.9% | 86% | 97.9% | 79.3% | 101% | 88.1% | 104 | 86%
8 | C=C1C(=O)O[C@H]2[C@H]1CC/C(COC(=O)N[C@H]1C[C@H](O[C@H]3C[C@](O)(C(=O)CO)Cc4c(O)c5c(c(O)c43)C(=O)c3c(OC)cccc3C5=O)O[C@@H](C)[C@H]1O)=C\CC[C@@]1(C)O[C@@H]21 | 91.1% | 58.2% | 98.7% | 78.7% | 63.4% | -5.4% (active) | -50.2% (active) | 77.2% | 43.1% | 36.2 | 69% | 7.56% (active) | -28.6% (active) | 11% | 19.2% | 64.2% | 102% | 20.8% | 61.4 | 82.6%
9 | COc1cc(CNS(=O)(=O)c2ccc(C)cc2)ccc1OCc1cn(-c2ccc(F)cc2)nn1 | 79.6% | 71.4% | 102% | 102% | 103% | 86.4% | 75.8% | 93.8% | 97.2% | 88 | 95.9% | 65.3% | 94.9% | 91% | 93.2% | 91.8% | 90.1% | 89.3% | 89.9 | 97.1%
10 | COc1ccc(/C=C2\COc3ccc(O)cc3C2=O)c(OC)c1OC | 89.5% | 99% | 95.8% | 80.9% | 84.8% | 102% | 55.6% | 92.4% | 87.7% | 102 | 46.2% | 17.7% | 78.2% | 82.9% | 111% | 93.4% | 98.3% | 81.6% | 97.2 | 86%
11 | Cc1nc2c(=O)[nH]c(SCC(=O)Nc3cccc(F)c3)nc2[nH]c1=O | 100% | 98.8% | 106% | 98.9% | 102% | 99.9% | 96.1% | 106% | 103% | 111 | 109% | 101% | 105% | 101% | 106% | 102% | 103% | 101% | 98.9 | 96.1%
12 | Cn1c(=O)c2c(nc(NC3=NS(=O)(=O)c4ccccc43)n2CC(=O)N2CCc3ccccc32)n(C)c1=O | 87.2% | 98.8% | 100% | 94.4% | 100% | 109% | 97.5% | 99.3% | 97.3% | 101 | 106% | 114% | 103% | 94.3% | 92.7% | 97.5% | 105% | 98.1% | 94.9 | 89.1%
13 | Nc1c(C(=O)Nc2ccncc2)sc2nc3c(cc12)CCCCCC3 | 88.6% | 80.4% | 80.6% | 96.6% | 89.9% | 67.1% | 81.6% | 76.7% | 74.6% | 104 | 93.2% | 64% | 108% | 103% | 88.5% | 100% | 82.3% | 79.9% | 91.1 | 100%
14 | CSc1nc2sc3c(c2c(=O)n1-c1ccc([N+](=O)[O-])cc1)CCCCC3 | 90.8% | 94% | 88.8% | 73.4% | 74.7% | 94.6% | 81% | 81.1% | 95.7% | 99 | 99% | 94.1% | 91.4% | 75.3% | 84.1% | 98.7% | 68.8% | 95.3% | 91.2 | 94.9%
15 | C[C@]12CC[C@@H]3c4ccc(O)c([N+](=O)[O-])c4CC[C@H]3[C@@H]1CCC2=O | 95.7% | 95.7% | 99% | 104% | 112% | 86.6% | 85.8% | 102% | 90.1% | 159 | 117% | 96.7% | 98.5% | 91.4% | 97% | 66.7% | 98.7% | 98.2% | 106 | 102%
